# ± gives the standard deviation of the averaged measurements. Whole data set: some 25,000 sequences, median “ln(normalized median fluorescence intensity)” near 10, cut for the highest 2% near 12. The list comes from a sample in which the highest values are over-represented; it also holds similar and randomly drawn sequences.
# System: PfAP2-G AP2 domain (GST-tagged)
# Assay: gcPBM binding intensity (ln(normalized median fluorescence intensity)); higher = stronger DNA binding
# Outline: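 In this array assay, P. falciparum DNA-binding domains with a GST tag, expressed in E. coli, were applied for 1 h to primer-extended double-stranded 36-bp intergenic genomic probes and negative controls on an Agilent 4 × 180k array. Bound protein was visualised with Alexa488 anti-GST antibody at 488 nm. Binding intensity is the highest Masliner-normalised natural-log median intensity across replicate spots of either probe orientation.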
row,Sequence,gcPBM binding intensity (ln)
1,AAGAAAAATTTAAACTGTACTTGTTTTCCAATGAAC [XGTACX_site4443],11.4 ± 1
2,AATTTCAATTTCTGTTGTACACTTTTTAATAGTAAA [XGTACX_site4085],11.4 ± 0.88
3,TAATTGTACGCCAATACACACAGAATTATAATGTAG [CACACA_site6201],11.5 ± 1
4,AATAGTAAAAATCACTGTACGTTTATTTTTAAAATG [XGTACX_site1035],11.7 ± 0.91
5,TACATATTTTTTATATGTACATATTTTTTATGTGTA [XGTACX_site442],11.4 ± 0.77
6,TTATATATTAATAGTAGTACTATATTGAATCACCCC [XGTACX_site2868],11.3 ± 0.85
7,TAAACAGTATGCAACGCATGCGTTGTTATATATAAA [TGCATGCA_site232],9.88 ± 0.042
8,AATTATTTTAAATATTGTACTATTACAGAATGGTGT [XGTACX_site5693],11 ± 0.56
9,TTTTTTAAATTTTGAATTATAACTACATTAAAGAAA [GTGCAC_negctrl_site279],9.8 ± 0.33
10,TTCTAAAAAGGGTGTACACAAACGAATGGAAAATAA [CACACA_site5483],11.6 ± 0.94
11,TCATTCTTGTGTTTATGTACACATATTTATATTGTA [XGTACX_site710],11.4 ± 0.88
12,TTCATCTTAAAATTGGGTACATAACACAAAGTATAA [XGTACX_site1894],11.3 ± 0.93
13,TATATATACATACGTACACACAAATATTAAAATATA [CACACA_site1951],11.5 ± 1.1
14,ACATATATATATATATATATATATATATTTATTTAT [CACACA_negctrl_site734],10.2 ± 0.39
15,TATTATGTATGTATATGTACGTATCTTATTTTATTT [XGTACX_site5008],11.3 ± 0.76
16,AATTATTTTATGAAAAGTACACATTGTTTTAATTCT [XGTACX_site4506],11.4 ± 0.98
17,TACAAATTAATATGTACACACAAATATATATATATA [CACACA_site1977],11.4 ± 0.87
18,GCTTATTTTAATTCTTGTACTTATTTATATACAAAT [XGTACX_site2099],11.2 ± 0.83
19,ATATATTTATATTTGTGTACATATTTATTATATTTA [XGTACX_site404],11.5 ± 0.67
20,AAATTAATGTATATGTGAAGCAAGGGATGCGGCAGA [CACACA_negctrl_site406],10.2 ± 0.12
21,TTCAAAGGGAAATTAACACACACATATATATATATA [CACACA_site8777],10.2 ± 0.67
22,ATTCTACGCACGCGCACACACAACAAAAAAAAAAAA [CACACA_site3538],10.8 ± 0.68
23,CCATTTATTATTTGGGGTACATTTAATTAATATTTT [XGTACX_site5940],11.5 ± 1

row,Sequence,gcPBM binding intensity (ln)
1,TTTTTCCAATCAGATGCATGTTACTATATTTGGTTC [TGCATGCA_site52],9.96 ± 0.014
2,AAGGAAATATAATATACACACATAAGTGTACTTCTA [CACACA_site6079],11.7 ± 1.1
3,GATTATTATTATAAGGGTACAAATATTTAATAAAAA [XGTACX_site7144],11 ± 0.57
4,ATTTTTTTTTTTTATAGTGGATCCACATTTGCCATT [CACACA_negctrl_site1284],10.3 ± 0.36
5,TTTCCCTTAAATTAATGTACATAAATTGAAAATACC [XGTACX_site1602],11.3 ± 0.77
6,ATATAAAAAAATTGCACACATAAATATATACATATA [CACACA_site1218],10.12 ± 0.064
7,AAAAAAAAAAAAAAAAGTACAAGCATTGCGTTTTAA [XGTACX_site6075],11.5 ± 0.83
8,TGTACAAATATGTACACACACACATATTTATTTATA [CACACA_site6419],11.5 ± 0.95
9,AAAGAAAATAGGTGTACACATAATAAATACAGCTAT [CACACA_site5917],11.7 ± 1.1
10,TTGTATTAAAATCAAGTGCATATAATTTAAGTTCAT [GTGCAC_site9495],10 ± 0.16
11,ACAATATAGATTAAAAGTACAAATAGTAAATTATAT [XGTACX_site3165],11.2 ± 0.71
12,TTTATTATTATATTATTTTAATTTTTCTTTAGTACA [GTGCAC_negctrl_site392],10.29 ± 0.099
13,TATATTTTATAAAAAAGTACACATGAAAATGTATTT [XGTACX_site5889],11.5 ± 1.1
14,AAGTATAAATAAAGGCGTACACATGTAAATTATATT [XGTACX_site126],11.7 ± 1.1
15,GACATTTGTGAGCTTGAGCCGTCAAACCACTAAATA [CACACA_negctrl_site552],9.99 ± 0.028
16,TAAAATATAAGACACACACACATATATTTATATATC [CACACA_site6248],9.96 ± 0.099
17,TTTTAATGTACCAGTGTGCACCTTGCGTACATATTA [GTGCAC_site9957],11.6 ± 0.97
18,TAATTGTACGCCAATACACACAGAATTAAAATGTAG [CACACA_site4234],11.6 ± 1.1
19,ACAATAAAGAAGTGTACACATATATCAATAAAAAAA [CACACA_site5228],11.6 ± 0.95
20,CATACACCCAGACACACACACATATATATATATATA [CACACA_site634],10.3 ± 0.39
21,ATATATAACGGGCACACACACATTTACGTATGAATA [CACACA_site1833],10.7 ± 0.43
22,TTATTTATATTTTTTTGTACACATATTGTATACATA [XGTACX_site1178],11.5 ± 0.86
23,TTATAATTAAGATATAATCAATAATAACAAATGAAC [CACACA_negctrl_site1690],9.84 ± 0.014

row,Sequence,gcPBM binding intensity (ln)
1,ATTAAAATAATACGTACACACATGTATAATACATAT [CACACA_site1005],11.5 ± 0.91
2,TTATAATAATATAATACATGCATATATATTTAAATA [TGCATGCA_site903],9.62 ± 0.12
3,ATTTTTGTACACTTCTTTTTTTTTTTTCTTTTATGT [CACACA_negctrl_site1323],11.4 ± 0.68
4,TTATATATTTATAAATGTACATATAATTTTTTTATA [XGTACX_site4696],11.1 ± 0.67
5,TTAATGAAATATTATACACACAAAAAAATAATTTTA [CACACA_site4231],9.915 ± 0.092
6,TATATCTACTACACACGTACACAAAATAAGATACCT [XGTACX_site7886],11.5 ± 0.97
7,CAACACTTTCAAAAATGTACGTACAAATGTATTTTA [XGTACX_site6713],11.7 ± 0.76
8,AAAAAAAAAATTGAAAGTACACAAATGGGGTATTAT [XGTACX_site3960],11.5 ± 0.87
9,GTGTAGTAAAATCGATGTACGTACAAATCAATTATT [XGTACX_site7662],11.8 ± 0.83
10,TGTGTATAAAAAAAGTGTACACAAAGTAAGACTTTA [XGTACX_site3759],11.7 ± 0.86
11,ATAGTTATTTTATAGCGTACACAATAAATATATAAA [XGTACX_site4445],11.7 ± 1.1
12,ACGTTTTTGAGTAGTACACACACAATAAGGATGGAT [CACACA_site9044],11.5 ± 0.97
13,TATATATATTATATATGTACATATATTTTTTTTTTT [XGTACX_site127],11.2 ± 0.81
14,TTATTCATTTCGAAAAGTACAAATTCTGTTTATTAT [XGTACX_site6892],11.1 ± 0.71
15,TTTGCTTCCAAAAGTCGTACAAAAAATATTAAATAT [XGTACX_site4171],11.6 ± 0.9
16,AATATATATTAATACACACACACATATATATATATA [CACACA_site3786],10.3 ± 0.47
17,CGAATATATTCTAGACGTACTATATAATATATATAT [XGTACX_site4953],11.1 ± 0.69
18,AAGGTGGGAAAAAATAGTACACAACAAAAATGTATG [XGTACX_site8741],11.7 ± 1
19,TTTACACGTACGTGTACACACAAAAATATGTTTTTA [CACACA_site995],11.6 ± 0.89
20,TATATATATATATGGGGTACAAATGGTCAGTATTAT [XGTACX_site1223],11.7 ± 0.97
21,TAACACCAAACTAAATGTACACACATACATAAATAT [XGTACX_site2201],11.2 ± 0.79
22,AACTTTATACTTTTTTGTACTTAACCCTTACATTTT [XGTACX_site5798],11.1 ± 0.38
23,TTTTGTAATTTTGTATGTACACATTAAAGTAATATG [XGTACX_site2401],11.5 ± 0.91

row,Sequence,gcPBM binding intensity (ln)
1,TTACTTATAAATAAATATACAAAAATGTTATATATA [XGTACX_negctrl_site223],9.625 ± 0.078
2,AATAAATTCATGAATTGTACGTAATGATAACATGAA [XGTACX_site2591],11.3 ± 0.75
3,TAAACATATAAAAAGGGTACACATTAAACATAGTAT [XGTACX_site7096],11.3 ± 0.79
4,TACATATAAAAGTACACACACACACCCATATATATA [CACACA_site941],11.6 ± 1.1
5,ATGTATATTTTTAAAAGTACAGAATTTTCATATGAA [XGTACX_site5754],11.3 ± 0.93
6,TAAATACATAGATGTACACACATTACAGATGTACAT [CACACA_site4692],11.7 ± 0.98
7,GCTATATATTACAATCGTACAATATATATATATATA [XGTACX_site6730],10.8 ± 0.68
8,TTATTAAAAATGGTATGTACGCACATAATATATATA [XGTACX_site3230],11.5 ± 0.71
9,GAAAAGTAGACAATATGTACATATAGTATTTATAAA [XGTACX_site878],11.1 ± 0.69
10,ATATGAAAGGTGTACACACGCACACCCAAAAAAATA [CACACA_site2911],11.7 ± 0.95
11,TTTCTCCCATTTTTTAGTACACAAAATATATATGTA [XGTACX_site7218],11.7 ± 1.1
12,ATGAAAATTATAAAGTGTACATATAGAAACATTTAC [XGTACX_site8047],11.4 ± 0.99
13,GAAAACAAATATGTAGCACACATTCACATAATATAT [CACACA_site8731],9.97 ± 0.014
14,AACACGCACAGACACACACACAAAAATGATTAAAAA [CACACA_site7195],10.6 ± 0.67
15,ATAATATGAAGAAGCACACTCAATTAAATACAGATA [CACACA_site4690],9.97 ± 0.071
16,ACATACATACACCCACGTACGTACCGAAACACCACC [XGTACX_site1212],11.7 ± 1.1
17,TATGTGAATATAATCACACACAATACGGAAAGAGAC [CACACA_site7311],10.7 ± 0.39
18,TAAAATATTACGTGTACACATAAATAAAAATAAAAA [CACACA_site5066],11.8 ± 0.92
19,ATATATGTATATATGTACATGAATATATAAAGAAAA [CACACA_negctrl_site315],11.1 ± 0.67
20,ATATGTACAAATTATACACACATGTACAATTATATA [CACACA_site1253],11.3 ± 0.79
21,TACATAAACATTTATACACACATTATATATACATAT [CACACA_site8028],10.12 ± 0.064
22,GAAAAAGACAAAAGGTGTACAATATGAAATATATAT [XGTACX_site373],11.5 ± 0.86
